HepG2 tox: HepG2 cytotoxicity, counter-screen for TGF-b inhibitors; HepG2 CAGA-GFP viability, ATP luminescence, 18 h; Potency, µM (highest dose often 46.1 µM), for inactives: at the highest dose activity change, negative = cytotoxicity, most hits filed as cytotoxic; 0.76% of 410,000 active; AID 588856; also: potency is read from the fitted curve at half-maximal effect
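CellTiter-Glo luminescence gave cytotoxicity after 18 hours at 37 degrees C. The cells were HepG2 CAGA-GFP in 1% FBS DMEM, stimulated with 500 pg/mL TGF-beta after compound addition. %Activity was normalised to no-cell wells (complete cell-killing) and DMSO (no toxicity), and curves were fitted and classified.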
DT40 TDP1 no CPT: qHTS for Inhibitors of human tyrosyl-DNA phosphodiesterase 1 (TDP1): qHTS in cells in absence of CPT. DT40 Tdp1-/- hTDP1 cells, no CPT, ATP luminescence, 48 h. Potency, µM (doses to about 46.2 µM), for the others: at the highest dose activity change, negative = growth inhibition, most hits filed as inhibitors. 15% of 420,000 active. AID 686978, 2013; also: potency is read from the fitted curve at half-maximal effect; % is scaled to controls: 0 for no effect and ±100 for the full control effect; nearly all actives have a fitted effect of over 55% in size
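Camptothecin absent (DMSO only). Human TDP1-complemented DT40 knockout cells, 400 cells/well, 37 °C for minimum 48 hr; ATP measured via CellTiter-Glo, 30 min dark incubation, luminescence.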
TGFb SMAD3 inh: blocks TGF-b signaling; Potency, µM (titrated, usually from 46.1 µM), for inactives: at the top dose activity, negative = inhibition, hits mostly inhibitors; HepG2 CAGA-GFP TGF-b/SMAD3 reporter, GFP fluorescence, 18 h; TGF-beta stimulated, 500 pg/mL final; AID 588855; 1.2% of 410,000 active; also: potency is read from the fitted curve at half-maximal effect; % is scaled to controls: 0 for no effect and ±100 for the full control effect; nearly all actives have a fitted effect of over 65% in size
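GFP signal (ex488/em500-530) from TGF-beta-stimulated HEPG2 CAGA-GFP cells, 500 pg/mL final, 18 h at 37 degrees C in DMEM plus 1% FBS, normalized to unstimulated and DMSO-stimulated controls.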
TDP1 cell CPT: growth inhibition of DT40 Tdp1-/-;hTDP1 cells with camptothecin (screen for TDP1 inhibitors) | chicken DT40 Tdp1-/-;hTDP1 cells + 20 nM CPT, ATP luminescence, 48 h | 12% of 420,000 active | Potency, µM (highest dose often 46.2 µM), inactives show at the top dose activity change, negative = growth inhibition, actives largely listed as inhibitors | AID 686979; also: potency is read from the fitted curve at half-maximal effect; % is scaled to controls: 0 for no effect and ±100 for the full control effect; nearly all actives have a fitted effect of over 55% in size
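Chicken DT40 Tdp1-/- cells stably complemented with human TDP1 were seeded at 400 cells/well in medium containing 20 nM camptothecin, exposed to pin-transferred compounds, and grown at 37 °C for at least 48 hr. Viability was read as ATP luminescence.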
IL-1B inflam inh: blocks inflammasome-driven IL-1 beta release. activity change, % at 57.5 µM. 4.7% of 360,000 active. THP-1 LPS/ATP IL-1B secretion, AlphaLISA, 16 h; stronger effect = lower value; in the data active = activity change below about -50%; inconclusive = mostly about -30% to -49%; also: % is scaled to controls: 0 for no effect and ±100 for the full control effect
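THP-1 cells pretreated 1 hr with compounds (up to 57.5 uM final), then stimulated with LPS (250 ng/mL final) plus ATP (1.25 mM final); secreted IL-1B measured by AlphaLISA after 16 hr, decreased signal indicating inhibition.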
TDP1 block: inhibitors of human tyrosyl-DNA phosphodiesterase TDP1; recombinant TDP1, AlphaScreen DNA substrate cleavage; 0.28% of 350,000 active; Potency, µM (doses to about 130 µM), without a hit: at the top dose activity change, negative = inhibition, hits mostly inhibitors; also: potency is read from the fitted curve at half-maximal effect; % is scaled to controls: 0 for no effect and ±100 for the full control effect; nearly all actives have a fitted effect of over 40% in size
Target sequence (Q9NUW8 whole entry, looked up): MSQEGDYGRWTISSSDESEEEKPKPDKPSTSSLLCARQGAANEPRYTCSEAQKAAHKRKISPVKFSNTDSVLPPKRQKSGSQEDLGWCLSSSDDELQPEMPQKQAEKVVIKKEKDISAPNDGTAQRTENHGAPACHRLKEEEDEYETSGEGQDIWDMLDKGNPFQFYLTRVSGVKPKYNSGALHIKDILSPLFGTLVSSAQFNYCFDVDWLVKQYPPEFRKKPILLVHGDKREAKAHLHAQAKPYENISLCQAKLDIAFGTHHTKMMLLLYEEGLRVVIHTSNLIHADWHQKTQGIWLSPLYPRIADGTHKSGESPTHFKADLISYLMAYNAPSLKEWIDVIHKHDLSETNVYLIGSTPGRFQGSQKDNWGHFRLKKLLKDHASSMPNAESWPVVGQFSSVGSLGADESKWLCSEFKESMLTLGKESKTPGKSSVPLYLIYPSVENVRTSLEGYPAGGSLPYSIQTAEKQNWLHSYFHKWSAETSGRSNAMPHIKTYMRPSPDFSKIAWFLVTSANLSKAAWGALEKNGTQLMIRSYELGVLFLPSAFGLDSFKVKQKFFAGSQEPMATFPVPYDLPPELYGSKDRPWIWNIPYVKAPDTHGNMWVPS
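E. coli-derived human Tdp1, 1 nM final. Cpd preinc 15 min RT; substrate 15 nM final, 5 min RT; AS bead mix 10 ug/ml final, 10 min RT. Signal loss = tyrosine-FITC cleavage. No-enzyme wells = max signal.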
Active calls of the source: *; [ ] = another dose, or the depositor's remark. An excerpt weighted towards active compounds, which were near 18% of everything screened. Unless noted, calls follow the shape of the dose curve; as a rule, active = well fitted curve in the direction sought with a large enough effect; inconclusive = small, poorly fitted or top-dose-only effect, or another doubt; inactive = no such curve, though single readings can be large; an effect the other way counts as inactive or inconclusive.

`COc1cc(NC(=O)c2ccccc2Cl)c(OC)cc1NC(=O)CN1CCCCC1` gave HepG2 tox -15.4%, DT40 TDP1 no CPT 6.4%, TGFb SMAD3 inh -14.4%, TDP1 cell CPT 37.6%, IL-1B inflam inh -22.0 and TDP1 block 0.0%.
For CCc1ccc(NC(=S)Nc2cccc3cnccc23)cc1 the results were HepG2 tox 4.4%, DT40 TDP1 no CPT 14.6µM*, TGFb SMAD3 inh -0.1%, TDP1 cell CPT inconclusive, IL-1B inflam inh 17.4 and TDP1 block 0.0%.
`CN1CCC(Nc2ncc3ncnc(Nc4ccc(F)c(Cl)c4)c3n2)CC1` gave DT40 TDP1 no CPT 21.1µM*, TDP1 cell CPT inconclusive and TDP1 block 8.2%.
Screening COc1cc(/C=N/NC(=O)c2cc(-c3ccccc3)sc2N)cc(OC)c1OC returned HepG2 tox -9.8%, DT40 TDP1 no CPT 16.4µM*, TGFb SMAD3 inh 5.0%, TDP1 cell CPT 16.4µM* and IL-1B inflam inh -72.4*.
For Cc1cc(C)n(-c2ccn(Cc3ccc(Cl)cc3Cl)c(=O)n2)n1 the results were HepG2 tox -25.0%, DT40 TDP1 no CPT 16.4µM*, TGFb SMAD3 inh 8.4%, TDP1 cell CPT 20.6µM*, IL-1B inflam inh -16.6 and TDP1 block -1.0%.
For O=S1(=O)CC=C(CSC(=S)NC2CCS(=O)(=O)C2)C1 (stereo not drawn) the results were HepG2 tox -64.2%, DT40 TDP1 no CPT inconclusive, TGFb SMAD3 inh inconclusive, TDP1 cell CPT 10.3µM*, IL-1B inflam inh -97.4* and TDP1 block 0.0%.
`CCN(CC(=O)Nc1ccc(C#N)cc1)CC(=O)Nc1ccc2c(c1)OCCO2` gave HepG2 tox -45.6%, DT40 TDP1 no CPT inconclusive, TGFb SMAD3 inh -13.4%, TDP1 cell CPT -18.4% and IL-1B inflam inh -3.1.
For COc1cc2c(C=O)c3c4c(cc(OC)c(OC)c4c2cc1OC)CCN3C the results were DT40 TDP1 no CPT 11.9µM*, TDP1 cell CPT 11.9µM* and TDP1 block 10.7%[56.1 µM].
For COc1ccc(C(=O)NC(=S)N2CCN(c3ccc([N+](=O)[O-])cc3)CC2)cc1 the results were HepG2 tox -7.4%, DT40 TDP1 no CPT inconclusive, TGFb SMAD3 inh -26.8%, TDP1 cell CPT inconclusive and IL-1B inflam inh inconclusive.
`Cc1cccc(N2CCN(c3ncnc4c3nc3n4CCCCC3)CC2C)c1` (stereo not drawn) gave HepG2 tox -85.3%, DT40 TDP1 no CPT 9.2µM*, TGFb SMAD3 inh inconclusive, TDP1 cell CPT 7.31µM* and TDP1 block 8.7%.
For O=C1C(=O)c2cccnc2-c2ncccc21 the results were HepG2 tox 2µM*, DT40 TDP1 no CPT 0.0052µM*, TGFb SMAD3 inh 1.41µM*, TDP1 cell CPT 0.0326µM* and IL-1B inflam inh -107.8*.
`Cc1cccc(NC(=O)Cn2ncc3c4ccccc4n(Cc4ccccc4)c3c2=O)c1C` gave HepG2 tox -1.1%, DT40 TDP1 no CPT 23.1µM*, TGFb SMAD3 inh -13.7%, TDP1 cell CPT inconclusive and TDP1 block 0.0%.
Screening O=C(c1cccs1)N1CCC(c2ccccc2)C1 (stereo not drawn) returned HepG2 tox -6.4%, DT40 TDP1 no CPT -20.4%, TGFb SMAD3 inh -0.6%, TDP1 cell CPT -5.6%, IL-1B inflam inh 0.1 and TDP1 block 4.5%.
Screening COc1cc(C2(c3ccc(O)c(OC)c3)C(=O)Nc3c(Br)cc(Br)cc32)ccc1O returned HepG2 tox -95.0%, DT40 TDP1 no CPT inconclusive, TGFb SMAD3 inh 25.1µM*, TDP1 cell CPT -11.5% and IL-1B inflam inh -23.2.
For CCOC(=O)N1CCC(NC(=O)c2cnn(-c3ccc(C)cc3C)c2C2CCN(C(=O)OC(C)(C)C)CC2)CC1 the results were HepG2 tox 3.4%, DT40 TDP1 no CPT -24.2%, TGFb SMAD3 inh inconclusive, TDP1 cell CPT -27.0% and TDP1 block 1.1%.
Screening CCC1CCCCN1CCCNC(=O)Cn1ncc2c([nH]c3ccc(C)cc32)c1=O (stereo not drawn) returned HepG2 tox -14.3%, DT40 TDP1 no CPT -23.5%, TGFb SMAD3 inh -12.5%, TDP1 cell CPT -26.1%, IL-1B inflam inh -18.7 and TDP1 block 0.8%.
`CC(=O)c1cccc(OCC(O)CNCCc2ccc(Cl)cc2)c1` (stereo not drawn) gave HepG2 tox -9.9%, DT40 TDP1 no CPT -14.7%, TGFb SMAD3 inh 0.0%, TDP1 cell CPT inconclusive and IL-1B inflam inh inconclusive.
`CC(C)Cc1ccc([C@@H](C)C(=O)NS(C)(=O)=O)cc1` gave DT40 TDP1 no CPT inconclusive, TDP1 cell CPT -2.6% and TDP1 block 8.2%.
`CCOC(=O)C(C)Oc1c(C(=O)OC)sc2ncccc12` (stereo not drawn) gave HepG2 tox 34.6%, DT40 TDP1 no CPT -1.1%, TGFb SMAD3 inh -22.9%, TDP1 cell CPT 14.2%, IL-1B inflam inh 20.2 and TDP1 block 3.8%.
COc1ccccc1CN1CCC2(CC1)CCN(C(=O)c1cccc(F)c1)CC2 was read as DT40 TDP1 no CPT 1.1% and TDP1 cell CPT -3.2%.
CCc1ccccc1NC(=O)Cn1c(=O)n(Cc2ccccc2)c(=O)c2c(C)c(C(=O)N(C)C)sc21 was read as HepG2 tox -4.2%, DT40 TDP1 no CPT -9.2%, TGFb SMAD3 inh inconclusive, TDP1 cell CPT inconclusive and TDP1 block 6.4%.
Screening CNc1oc(-c2ccccc2)nc1S(=O)(=O)c1ccc(C)cc1 returned HepG2 tox 0.8%, DT40 TDP1 no CPT -27.9%, TGFb SMAD3 inh -3.9%, TDP1 cell CPT -26.4%, IL-1B inflam inh -1.9 and TDP1 block 5.4%.
Screening C/C(=N/NS(=O)(=O)c1ccc(Cl)cc1)c1ccncc1 returned HepG2 tox -14.0%, DT40 TDP1 no CPT 11.4%, TGFb SMAD3 inh -9.8%, TDP1 cell CPT inconclusive, IL-1B inflam inh -1.1 and TDP1 block 5.0%[56.1 µM].
`Cc1ccc(-n2nc(C)c3c(C)c(CCC(=O)NCC4CCCO4)c(=O)n(C)c32)cc1` (stereo not drawn) gave HepG2 tox 4.7%, DT40 TDP1 no CPT 23.1µM*, TGFb SMAD3 inh -2.1%, TDP1 cell CPT inconclusive, IL-1B inflam inh 4.4 and TDP1 block 0.4%.

Screens (PubChem)
